Out of some 5,500 compounds screened, about 2,000 (36%) were called active. Roughly 18% stayed inconclusive and do not appear here. No stated cut-off is given here; in the data, active means normalized growth mostly below about 0.91 (no sharp cut-off); inconclusive means no clear call, values can overlap the other calls; inactive means mostly above about 0.92. Some of the results follow.
Experiment: chemical genetic growth profiling, strain panel (AID 1159580);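 further: tested at 20 µM; growth read once vehicle control cultures reached saturation at 30 °C; 1 = growth at the plate median or of vehicle wells; lower values mean less growth of the strain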
Conditions: growth OD

Measured: normalized growth

OC1C(O)C(O)C(O)C(O)C1O (stereo not given)
inactive: S. cerevisiae deletion strains, locus YJR075W, strain HOC1, active compounds read low 1 | S. cerevisiae deletion strains, locus YKL009W, strain mrt4, active compounds read low 0.953 | S. cerevisiae deletion strains, locus YKL068W, active compounds read low 0.973 | S. cerevisiae deletion strains, locus YKL085W, strain MDH1 (second series), active compounds read low 0.97 | S. cerevisiae deletion strains, locus YKL085W, strain MDH1, active compounds read low 0.97 | S. cerevisiae deletion strains, locus YKL160W, strain elf1, active compounds read low 1 | S. cerevisiae deletion strains, locus YKL190W, strain CNB1, active compounds read low 0.99 | S. cerevisiae deletion strains, locus YKR001C, strain vps1, active compounds read low 0.982 | S. cerevisiae deletion strains, locus YKR026C, strain gcn3, active compounds read low 0.997 | S. cerevisiae deletion strains, locus YKR091W, strain srl3, active compounds read low 0.999 | S. cerevisiae deletion strains, locus YLL001W, strain dnm1, active compounds read low 0.997 | S. cerevisiae deletion strains, locus YLL026W, active compounds read low 1 | S. cerevisiae deletion strains, locus YLL041C, strain sdh2, active compounds read low 0.996 | S. cerevisiae deletion strains, locus YLR027C, strain aat2, active compounds read low 1 | S. cerevisiae deletion strains, locus YLR039C, strain RIC1, active compounds read low 0.966 | S. cerevisiae deletion strains, locus YLR058C, strain SHM2, active compounds read low 0.982 | S. cerevisiae deletion strains, locus YLR102C, strain apc9, active compounds read low 0.994 | S. cerevisiae deletion strains, locus YLR113W, strain HOG1, active compounds read low 0.964 | S. cerevisiae deletion strains, locus YLR221C, strain rsa3, active compounds read low 1 | S. cerevisiae deletion strains, locus YLR258W, strain gsy2, active compounds read low 0.998 | S. cerevisiae deletion strains, locus YLR262C, strain YPT6 (second series), active compounds read low 1 | S. cerevisiae deletion strains, locus YLR262C, strain YPT6, active compounds read low 0.962 | S. cerevisiae deletion strains, locus YLR268W, strain sec22, active compounds read low 0.996 | S. cerevisiae deletion strains, locus YLR320W, strain mms22, active compounds read low 0.998 | S. cerevisiae deletion strains, locus YLR330W, strain CHS5, active compounds read low 0.995 | S. cerevisiae deletion strains, locus YLR342W, strain FKS1 (second series), active compounds read low 1.04 | S. cerevisiae deletion strains, locus YLR342W, strain FKS1, active compounds read low 0.995 | S. cerevisiae deletion strains, locus YLR357W, strain rsc2, active compounds read low 0.988 | S. cerevisiae deletion strains, locus YLR370C, strain arc18, active compounds read low 1 | S. cerevisiae deletion strains, locus YLR371W, strain rom2, active compounds read low 0.976 | S. cerevisiae deletion strains, locus YLR384C, strain iki3, active compounds read low 0.998 | S. cerevisiae deletion strains, locus YLR418C, strain cdc73, active compounds read low 0.979 | S. cerevisiae deletion strains, locus YML016C, strain PPZ1, active compounds read low 0.996 | S. cerevisiae deletion strains, locus YML032C, strain rad52, active compounds read low 0.981 | S. cerevisiae deletion strains, locus YML120C, strain ndi1, active compounds read low 1.01 | S. cerevisiae deletion strains, locus YML124C, strain tub3, active compounds read low 0.985 | S. cerevisiae deletion strains, locus YMR058W, strain fet3, active compounds read low 1 | S. cerevisiae deletion strains, locus YMR078C, strain ctf18, active compounds read low 0.982 | S. cerevisiae deletion strains, locus YMR125W, strain sto1, active compounds read low 0.991 | S. cerevisiae deletion strains, locus YMR129W, active compounds read low 0.997 | S. cerevisiae deletion strains, locus YMR205C, strain PFK2, active compounds read low 0.996 | S. cerevisiae deletion strains, locus YMR223W, strain ubp8, active compounds read low 1.02 | S. cerevisiae deletion strains, locus YMR231W, strain pep5, active compounds read low 1 | S. cerevisiae deletion strains, locus YMR263W, strain SAP30, active compounds read low 0.99 | S. cerevisiae deletion strains, locus YMR307W, strain GAS1, active compounds read low 1.03 | S. cerevisiae deletion strains, locus YNL067W, strain RPL9B, active compounds read low 0.965 | S. cerevisiae deletion strains, locus YNL071W, strain lat1, active compounds read low 1 | S. cerevisiae deletion strains, locus YNL153C, strain GIM3, active compounds read low 0.972 | S. cerevisiae deletion strains, locus YNL183C, strain NPR1, active compounds read low 0.984 | S. cerevisiae deletion strains, locus YNL209W, strain ssb2, active compounds read low 0.997 | S. cerevisiae deletion strains, locus YNL233W, strain BNI4, active compounds read low 0.996 | S. cerevisiae deletion strains, locus YNL248C, strain rpa49, active compounds read low 0.99 | S. cerevisiae deletion strains, locus YNL250W, strain rad50, active compounds read low 0.979 | S. cerevisiae deletion strains, locus YNL271C, strain bni1, active compounds read low 0.984 | S. cerevisiae deletion strains, locus YNL298W, strain CLA4, active compounds read low 0.991 | S. cerevisiae deletion strains, locus YNL307C, strain MCK1, active compounds read low 0.984 | S. cerevisiae deletion strains, locus YNL322C, strain KRE1 (second series), active compounds read low 1 | S. cerevisiae deletion strains, locus YNL322C, strain KRE1, active compounds read low 0.993 | S. cerevisiae deletion strains, locus YNR049C, strain mso1, active compounds read low 1 | S. cerevisiae deletion strains, locus YNR052C, strain pop2, active compounds read low 0.989 | S. cerevisiae deletion strains, locus YOL006C, strain TOP1, active compounds read low 0.938 | S. cerevisiae deletion strains, locus YOL012C, strain htz1 1.04 | S. cerevisiae deletion strains, locus YOL147C, strain pex11, active compounds read low 0.994 | S. cerevisiae deletion strains, locus YOR001W, strain rrp6, active compounds read low 1.01 | S. cerevisiae deletion strains, locus YOR061W, strain CKA2, active compounds read low 0.974 | S. cerevisiae deletion strains, locus YOR069W, strain VPS5, active compounds read low 0.997 | S. cerevisiae deletion strains, locus YOR070C, strain gyp1, active compounds read low 1 | S. cerevisiae deletion strains, locus YOR080W, strain dia2, active compounds read low 0.993 | S. cerevisiae deletion strains, locus YOR083W, strain WHI5, active compounds read low 1 | S. cerevisiae deletion strains, locus YOR106W, strain vam3, active compounds read low 1 | S. cerevisiae deletion strains, locus YOR136W, strain idh2, active compounds read low 0.984 | S. cerevisiae deletion strains, locus YOR144C, strain elg1, active compounds read low 0.987 | S. cerevisiae deletion strains, locus YOR184W, strain ser1, active compounds read low 0.996 | S. cerevisiae deletion strains, locus YOR231W, strain MKK1, active compounds read low 0.995 | S. cerevisiae deletion strains, locus YOR265W, strain rbl2, active compounds read low 1 | S. cerevisiae deletion strains, locus YOR270C, strain vph1, active compounds read low 1 | S. cerevisiae deletion strains, locus YOR290C, strain snf2, active compounds read low 0.996 | S. cerevisiae deletion strains, locus YOR316C, strain cot1, active compounds read low 0.979 | S. cerevisiae deletion strains, locus YPL051W, strain arl3, active compounds read low 1.01 | S. cerevisiae deletion strains, locus YPL055C, strain LGE1, active compounds read low 0.966 | S. cerevisiae deletion strains, locus YPL078C, strain atp4, active compounds read low 1 | S. cerevisiae deletion strains, locus YPL106C, strain sse1, active compounds read low 1 | S. cerevisiae deletion strains, locus YPL240C, strain hsp82, active compounds read low 0.995 | S. cerevisiae deletion strains, locus YPL256C, strain CLN2, active compounds read low 0.961 | S. cerevisiae deletion strains, locus YPR119W, strain clb2, active compounds read low 0.993 | S. cerevisiae deletion strains, locus YPR141C, strain kar3, active compounds read low 0.929 | S. cerevisiae deletion strains, locus YPR163C, strain tif3, active compounds read low 0.991 | S. cerevisiae deletion strains, locus YPR167C, strain met16, active compounds read low 0.985 | S. cerevisiae deletion strains, strain wtn01, active compounds read low 0.993 | S. cerevisiae strains, strain wild type, active compounds read low 0.994

Reference: PubChem BioAssay AID1159580 (chemical genetic matrix, 2015)
